# Results as given in PubChem BioAssay (Tox21).
# “And” between values parts separate entries of the source, which are not always exact repeats. Identical values can stand only once. Inconclusive results are not listed. Where a call stands in place of a potency, no number is given. A structure can be active in one record and inactive in another. The source made the active and inactive calls. Unless noted, calls come from the whole dose curve; as a rule, active = well fitted curve in the direction sought with a large enough effect in the repeat runs; inconclusive = weak or mixed curves; inactive = no such curve, though single readings can be large; an effect the other way counts as inactive or inconclusive.
# Assays:
# [1] = qHTS assay to identify small molecule agonists of the hypoxia (HIF-1) signaling pathway - cell viability counter screen (AID 1224844; calls by dose curve; note: nearly all actives have a fitted effect of over 50% in size; note: potency is the fitted concentration of half-maximal effect)
# In short: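 Cells (HRE-bla ME-180, 2,000 per well) sat 5 hrs at 37C, got compound for 17 hrs, were read for CCF4-AM FRET, and were finally lysed with CellTiter-Glo for a 30 min room-temperature luminescence read.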
# [2] = qHTS assay to identify small molecule agonists of H2AX - cell viability counter screen (AID 1224847; calls by dose curve; note: nearly all actives have a fitted effect of over 30% in size; note: potency is the fitted concentration of half-maximal effect;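 for activity change, negative = cytotoxicity: wild-type CHO-K1 cells; top concentration of the series differs between compounds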)
# In short: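 Cells plated first: CHO-K1, 1000 per well in 10% FBS medium, incubated overnight at 37C. Then 15-point compound titration added (final DMSO 0.76%) for 3 hr. Finally CellTiter-Glo added and luminescence read.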
# [3] = qHTS assay to identify small molecule antagonists of the estrogen related receptor (ERR) signaling pathway from Tox21 library (AID 1224848); note: nearly all actives have a fitted effect of over 50% in size; note: potency is the fitted concentration of half-maximal effect
# In short: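 Antagonist-mode screen of the Tox21 10K library in an NTP-provided ERR reporter cell line; 18 h compound exposure at 37 C, luminescence measured with ONE-Glo.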
# [4] = qHTS assay to identify small molecule agonists of the estrogen related receptor (ERR) signaling pathway from Tox21 library (AID 1224849; calls by dose curve; note: nearly all actives have a fitted effect of over 15% in size); settings: ERR reporter cell line, ONE-Glo luciferase, 18 h
# In short: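 Screening used an NTP-provided ERR luciferase cell line. Compounds in DMSO were added 6 h after seeding and left 18 h at 37 C before a 30 min ONE-Glo step and luminescence reading.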
# [5] = qHTS RealTime-Glo MT Cell Viability Assay in HEK293 cells - 32 hour (AID 1224868); note: nearly all actives have a fitted effect of over 50% in size; note: potency is the fitted concentration of half-maximal effect; for activity change, negative = cytotoxic: top concentration of the series differs between compounds
# In short: (§1)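 Viability tracked continuously by luminescence as live cells reduce a prosubstrate for NanoLuc; HEK293 cells preincubated 5 h, compound-treated at 37 C, and read at 0, 8, 16, 24, 32 and 40 h.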
# [6] = A CellTox Green Cytotoxicity Assay to monitor cytotoxicity in HEK293 cells - 0 hour (AID 1224869); note: nearly all actives have a fitted effect of over 50% in size; note: potency is the fitted concentration of half-maximal effect
# In short: (§2)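 Fluorescence intensity, read at 0, 8, 16, 24, 32 and 40 h of compound treatment, reflected dye binding to DNA of dead HEK293 cells; compounds (23 nL, DMSO) were added 5 h after plating cells with reagent.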
# [7] = qHTS RealTime-Glo MT Cell Viability Assay in HepG2 cells - 40 hour (AID 1224870); note: nearly all actives have a fitted effect of over 50% in size; note: potency is the fitted concentration of half-maximal effect
# In short: (§3)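 Real-time viability: cells seeded at 600 per well together with NanoLuc and cell-permeant prosubstrate, compounds added after 5 h incubation. Luminescence tracked at 0, 8, 16, 24, 32 and 40 h of exposure.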
# [8] = A CellTox Green Cytotoxicity Assay to monitor cytotoxicity in HEK293 cells - 40 hour (AID 1224871); note: nearly all actives have a fitted effect of over 45% in size; note: potency is the fitted concentration of half-maximal effect
# In short: as §2
# [9] = qHTS RealTime-Glo MT Cell Viability Assay in HEK293 cells - 16 hour (AID 1224872); note: nearly all actives have a fitted effect of over 50% in size; note: potency is the fitted concentration of half-maximal effect; for activity change, negative = cytotoxicity: top concentration of the series differs between compounds
# In short: as §1
# [10] = qHTS RealTime-Glo MT Cell Viability Assay in HepG2 cells - 8 hour (AID 1224873); note: nearly all actives have a fitted effect of over 55% in size; note: potency is the fitted concentration of half-maximal effect
# In short: as §3
# [11] = qHTS RealTime-Glo MT Cell Viability Assay in HEK293 cells - 40 hour (AID 1224874); settings: RealTime-Glo luminescence; max response: stronger effect = lower value; note: nearly all actives have a fitted effect of over 50% in size; note: potency is the fitted concentration of half-maximal effect
# In short: (§4)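 Viable HEK293 cells reduce a cell-permeant prosubstrate; the product diffuses out and is consumed by NanoLuc in the medium to give light. Compounds went in after a 5 h incubation and plates were read over the treatment course.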
# [12] = A CellTox Green Cytotoxicity Assay to monitor cytotoxicity in HEK293 cells - 24 hour (AID 1224875); note: nearly all actives have a fitted effect of over 45% in size; note: potency is the fitted concentration of half-maximal effect
# In short: as §2
# [13] = A CellTox Green Cytotoxicity Assay to monitor cytotoxicity in HepG2 cells - 16 hour (AID 1224876); note: nearly all actives have a fitted effect of over 45% in size; note: potency is the fitted concentration of half-maximal effect
# In short: (§5)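 Using 1536-well format, dye-containing HepG2 suspension was seeded, allowed 5 h at 37 C/5% CO2, dosed by pintool with compounds, positive and negative controls, and imaged for fluorescence across 40 h.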
# [14] = A CellTox Green Cytotoxicity Assay to monitor cytotoxicity in HepG2 cells - 24 hour (AID 1224878); note: nearly all actives have a fitted effect of over 45% in size; note: potency is the fitted concentration of half-maximal effect
# In short: as §5
# [15] = A CellTox Green Cytotoxicity Assay to monitor cytotoxicity in HepG2 cells - 40 hour (AID 1224879); note: nearly all actives have a fitted effect of over 40% in size; note: potency is the fitted concentration of half-maximal effect
# In short: as §5
# [16] = qHTS RealTime-Glo MT Cell Viability Assay in HEK293 cells - 0 hour (AID 1224880); note: nearly all actives have a fitted effect of over 45% in size; note: potency is the fitted concentration of half-maximal effect; for activity change, negative = cytotoxicity: top concentration of the series differs between compounds
# In short: as §4
# [17] = qHTS assay to identify small molecule agonists of H2AX (AID 1224845; active = well fitted activation curve with a large enough effect in the signal ratio in the repeat runs, not every such curve was filed as active; the % refers to the signal ratio; note: potency is the fitted concentration of half-maximal effect)
# In short: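 Phospho-H2AX Ser139 measured by HTRF (ex 320 nm; em 665 and 620 nm) after 24 hr antibody incubation. Compounds, 15 concentrations, 0.76% DMSO, were applied to CHO-K1 cells for 3hr at 37C before lysis.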
# [18] = qHTS RealTime-Glo MT Cell Viability Assay in HepG2 cells - 24 hour (AID 1224867); note: nearly all actives have a fitted effect of over 50% in size; note: potency is the fitted concentration of half-maximal effect
# In short: (§6)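 Viability was tracked continuously by NanoLuc luminescence from prosubstrate reduced by living HepG2 cells, at successive time points over 40 h of compound exposure. Cells with reagent were preincubated 5 h at 37 °C before compound addition.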
# [19] = qHTS RealTime-Glo MT Cell Viability Assay in HepG2 cells - 32 hour (AID 1224877); note: nearly all actives have a fitted effect of over 55% in size
# In short: as §6
# [20] = qHTS assay to identify small molecule agonists of the hypoxia (HIF-1) signaling pathway (AID 1224846; active = well fitted activation curve with a large enough effect in the signal ratio in the repeat runs, not every such curve was filed as active; the % refers to the signal ratio)
# In short: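 A low-serum medium (0.5% dialyzed FBS) holding 2,000 HRE-bla ME-180 cells per well is preincubated for 5 hrs, dosed with compounds by pintool, and kept a further 17 hrs at 37C, 5% CO2 before CCF4-AM FRET detection of beta-lactamase.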
structure (smiles),measurement,setting,value
Nc1cc(Cl)c(-c2cc(Cl)c(N)cc2Cl)cc1Cl,Potency,[1],38.9 µM (active)
same,Potency,[2],101 µM (active) and 113 µM (active)
same,Potency,[3],54.4 µM (active) and 61.1 µM (active)
same,"activity change, positive = activation",[4]; at 92.4 µM (top of the series),-76.8% (inactive) and -62.3% (inactive)
same,Potency,[5],6.91 µM (active) and 1.74 µM (active)
same,Potency,[6],inactive
same,Potency,[7],inactive
same,Potency,[8],inactive
same,Potency,[9],24.5 µM (active)
same,Potency,[10],inactive
same,Potency,[11],6.91 µM (active) and 1.74 µM (active)
same,Potency,[12],inactive
same,Potency,[13],inactive and 54.9 µM (active)
same,Potency,[14],inactive and 54.9 µM (active)
same,Potency,[15],4.36 µM (active) and 54.9 µM (active)
same,Potency,[16],inactive
Cc1cc(C2(c3cc(C)c(O)cc3C)OS(=O)(=O)c3ccccc32)c(C)cc1O,Potency,[1],inactive
same,Potency,[2],inactive
same,Potency,[3],61.1 µM (active) and inactive
same,"activity change, positive = activation",[4]; at 92.4 µM (top of the series),-48.1% (inactive) and -15.2% (inactive)
same,Potency,[5],inactive
same,Potency,[6],inactive
same,Potency,[7],inactive
same,Potency,[8],inactive
same,max response,[11],-21.7% (inactive) and -18.4% (inactive)
same,Potency,[12],inactive
same,Potency,[13],inactive
same,Potency,[14],inactive
same,Potency,[15],inactive
same,Potency,[16],27.5 µM (active) and 24.5 µM (active)
O=c1n(CC2CO2)c(=O)n(CC2CO2)c(=O)n1CC1CO1 (stereo unspecified),Potency,[1],inactive
same,Potency,[17],112 µM (active)
same,Potency,[18],inactive
same,Potency,[6],inactive
same,Potency,[8],inactive
same,Potency,[9],inactive
same,Potency,[10],inactive
same,Potency,[11],1.37 µM (active)
same,Potency,[12],inactive
same,Potency,[13],inactive
same,Potency,[19],inactive
same,Potency,[14],inactive
same,Potency,[15],inactive
same,Potency,[16],inactive
c1ccc2n[nH]nc2c1,Potency,[1],inactive
same,Potency,[2],inactive
same,Potency,[18],inactive
same,Potency,[5],inactive
same,Potency,[6],inactive
same,Potency,[7],inactive
same,Potency,[8],inactive
same,Potency,[9],inactive
same,Potency,[10],inactive
same,max response,[11],10.2% (inactive) and 5.87% (inactive)
same,Potency,[12],inactive
same,Potency,[13],inactive
same,Potency,[19],inactive
same,Potency,[14],inactive
same,Potency,[15],inactive
same,Potency,[16],inactive
NC(Cc1ccc(Cl)cc1)C(=O)O (stereo unspecified),"activity change, negative = cytotoxicity",[1],0.588% [at 0.29 µM] (inactive)
same,"activity change, negative = cytotoxicity",[2],-0.321% [at 0.582 µM] (inactive)
same,"activity, negative = inhibition",[3],-15% [at 0.349 µM] (inactive)
same,"activity change, positive = activation",[4]; at 0.349 µM (top of the series),-8.03% (inactive)
same,"activity change, negative = cytotoxicity",[18],0.0518% [at 0.29 µM] (inactive)
same,"activity change, negative = cytotoxic",[5],11.7% [at 0.29 µM] (inactive)
same,cytotoxicity,[6],-2.12% [at 0.29 µM] (inactive)
same,cytotoxicity increase,[8],-8.99% [at 0.29 µM] (inactive)
same,"viability change, negative = cytotoxic",[10],-7.98% [at 0.29 µM] (inactive)
same,max response,[11],10.5% (inactive)
same,activity change,[12],"-5.17% [at 0.29 µM, stronger effect = higher value] (inactive)"
same,cytotoxicity increase,[13],-4.84% [at 0.29 µM] (inactive)
same,"activity change, negative = cytotoxic",[19],0.542% [at 0.29 µM] (inactive)
same,cytotoxicity,[14],-5.86% [at 0.29 µM] (inactive)
same,cytotoxicity increase,[15],-9.84% [at 0.29 µM] (inactive)
same,"activity change, negative = cytotoxicity",[16],12.3% [at 0.29 µM] (inactive)
Oc1c(Cl)cc(Cl)cc1Sc1cc(Cl)cc(Cl)c1O,Potency,[1],19.5 µM (active) and 24.5 µM (active) and inactive
same,Potency,[17],inactive
same,"activity change, positive = activation",[4]; at 42.5 µM (top of the series),-52.3% (inactive)
same,"activity change, positive = activation",[4]; at 92.4 µM (top of the series),-60.8% (inactive) and -52.2% (inactive) and -57.2% (inactive)
same,Potency,[5],19.5 µM (active) and 15.5 µM (active)
same,Potency,[6],inactive and 27.5 µM (active)
same,Potency,[7],inactive
same,Potency,[8],49.1 µM (active) and 43.6 µM (active) and inactive
same,Potency,[10],inactive
same,Potency,[11],17.4 µM (active) and 22.2 µM (active) and 13.8 µM (active)
same,Potency,[19],inactive
same,Potency,[14],39.5 µM (active) and 43.6 µM (active) and inactive
same,Potency,[16],inactive
Nc1ccc2cc3ccccc3cc2c1,Potency,[1],inactive
same,Potency,[17],inactive
same,Potency,[5],inactive
same,Potency,[6],inactive
same,Potency,[7],inactive
same,Potency,[8],inactive
same,Potency,[9],inactive
same,Potency,[10],inactive
same,max response,[11],-15.8% (inactive) and 6.47% (inactive)
same,Potency,[12],inactive
same,Potency,[13],inactive
same,Potency,[19],inactive
same,Potency,[14],inactive
same,Potency,[15],inactive
same,Potency,[16],inactive
CCCCCCCCCCCC[N+](C)(C)C,Potency,[1],inactive
same,Potency,[17],inactive
same,Potency,[5],6.15 µM (active) and 3.47 µM (active)
same,Potency,[6],inactive
same,Potency,[8],54.8 µM (active) and 17.4 µM (active) and 54.9 µM (active)
same,Potency,[9],inactive
same,Potency,[10],inactive
same,Potency,[11],4.35 µM (active) and 9.77 µM (active)
same,Potency,[12],inactive
same,Potency,[14],54.8 µM (active) and 54.9 µM (active) and 49 µM (active)
same,Potency,[15],43.5 µM (active) and 43.6 µM (active) and 38.9 µM (active)
same,Potency,[16],inactive
O=C(O)CCc1ccccc1,Potency,[1],inactive
same,Potency,[2],inactive
same,Potency,[3],inactive
same,"activity change, positive = activation",[4]; at 92.4 µM (top of the series),0.886% (inactive)
same,Potency,[18],inactive
same,Potency,[5],inactive
same,Potency,[6],inactive
same,Potency,[7],inactive
same,Potency,[8],inactive
same,Potency,[9],inactive
same,Potency,[10],inactive
same,max response,[11],3.43% (inactive)
same,Potency,[12],inactive
same,Potency,[13],inactive
same,Potency,[19],inactive
same,Potency,[15],inactive
same,Potency,[16],inactive
Cc1scc2c1N(C(=O)CN1CCN(C)CC1)c1ccccc1NC2=O,Potency,[1],inactive
same,Potency,[17],inactive
same,Potency,[5],inactive
same,Potency,[6],inactive
same,Potency,[8],inactive
same,Potency,[9],inactive
same,Potency,[10],inactive
same,max response,[11],1.2% (inactive)
same,Potency,[12],inactive
same,Potency,[13],inactive
same,Potency,[19],inactive
same,Potency,[14],inactive
same,Potency,[15],inactive
same,Potency,[16],inactive
Cc1ccnc2c1NC(=O)c1cccnc1N2C1CC1,Potency,[1],inactive
same,Potency,[20],inactive
same,Potency,[2],inactive
same,Potency,[5],inactive
same,Potency,[6],inactive
same,Potency,[7],inactive
same,Potency,[8],inactive
same,Potency,[9],inactive
same,Potency,[10],inactive
same,max response,[11],-13.4% (inactive) and -3.25% (inactive)
same,Potency,[12],inactive
same,Potency,[19],inactive
same,Potency,[14],inactive
same,Potency,[15],inactive
same,Potency,[16],inactive
CCCCCCCCCCCCc1ccccc1O,Potency,[1],19.5 µM (active)
same,Potency,[17],55.9 µM (active) and 40.1 µM (active)
same,Potency,[18],inactive and 38.9 µM (active)
same,Potency,[5],48.3 µM (active) and 49 µM (active)
same,Potency,[6],inactive
same,Potency,[7],inactive and 49 µM (active)
same,Potency,[8],43.1 µM (active) and 34.7 µM (active)
same,Potency,[10],inactive and 34.7 µM (active)
same,Potency,[11],48.3 µM (active) and 49 µM (active)
same,Potency,[12],43.1 µM (active) and 38.9 µM (active)
same,Potency,[13],inactive and 21.9 µM (active)
same,Potency,[14],17.4 µM (active)
same,Potency,[15],48.3 µM (active) and 21.9 µM (active)
same,Potency,[16],inactive
